Compound activity as filed in PubChem BioAssay.
An excerpt weighted towards active compounds, which were near 2.5% of everything screened.
WRN helicase inh = inhibitors of human WRN helicase; AID 651768; Q14191; WRN helicase unwinding, fluorescent forked duplex, kinetic; Potency, µM (titrated, usually from 114 µM), for the others: top-dose activity change, negative = inhibition, hits mostly inhibitors; actives 0.46% (n = 360,000); note: % is set by controls: 0 for no effect and ±100 for the full control effect; nearly all actives have a fitted effect of over 55% in size
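Kinetic red-fluorescence monitoring (525/598 nm) tracks WRN helicase activity after 100 nM fluorophore-quencher forked duplex and 2 mM ATP are added to 20 nM enzyme pretreated 15 min at room temperature with compound.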
Pol iota inh = inhibitors of human DNA polymerase iota; actives 1% (n = 390,000); Potency, µM (top dose mostly 115 µM), for inactives: at the highest dose activity, negative = inhibition, most hits filed as inhibitors; Pol iota fluorescent replication assay, 10 min; AID 588590
Target sequence (Q9UNA4 whole entry, looked up): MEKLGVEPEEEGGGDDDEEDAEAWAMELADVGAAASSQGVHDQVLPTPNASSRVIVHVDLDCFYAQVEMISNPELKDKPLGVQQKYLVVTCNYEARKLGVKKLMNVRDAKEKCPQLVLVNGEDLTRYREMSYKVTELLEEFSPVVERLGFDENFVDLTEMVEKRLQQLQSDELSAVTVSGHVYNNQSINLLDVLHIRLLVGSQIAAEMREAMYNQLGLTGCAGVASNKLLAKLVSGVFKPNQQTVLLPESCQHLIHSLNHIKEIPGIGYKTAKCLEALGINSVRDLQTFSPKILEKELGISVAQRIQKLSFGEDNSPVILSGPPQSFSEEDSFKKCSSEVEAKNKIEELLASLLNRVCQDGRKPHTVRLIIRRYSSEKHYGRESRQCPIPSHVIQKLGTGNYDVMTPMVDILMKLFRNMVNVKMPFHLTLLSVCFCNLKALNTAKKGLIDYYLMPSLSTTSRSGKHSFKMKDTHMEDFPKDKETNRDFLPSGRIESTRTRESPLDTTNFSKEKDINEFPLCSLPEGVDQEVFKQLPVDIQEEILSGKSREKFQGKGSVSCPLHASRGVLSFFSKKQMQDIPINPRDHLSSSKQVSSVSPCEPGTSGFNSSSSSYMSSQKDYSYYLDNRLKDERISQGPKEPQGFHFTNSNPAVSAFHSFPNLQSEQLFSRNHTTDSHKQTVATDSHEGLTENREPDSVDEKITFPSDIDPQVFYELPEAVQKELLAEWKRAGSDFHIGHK
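Fluorescent replication assay read twice, at 0 min and 10 min after adding 50 nM (final) substrate. Enzyme (10 nM) and compounds were first incubated 15 min at room temperature; enzyme-free buffer wells were negative controls.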
POLB inh = blocks human DNA polymerase beta activity | P06746 | Pol beta primer extension/strand displacement, fluorescence kinetic | Potency, µM (top dose mostly 114 µM), for inactives: top-dose activity change, negative = inhibition, hits mostly inhibitors | actives 1.3% (n = 340,000) | AID 485314; note: % is set by controls: 0 for no effect and ±100 for the full control effect
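Human Pol beta at 10 nM; strand-displacement substrate 50 nM final. Compound exposure 15 min at room temperature before start, reaction 10 min at room temperature.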
POLH inh = inhibitors of human DNA polymerase eta; Q9Y253; Potency, µM (titrated, usually from 114 µM), without a hit: top-dose activity change, negative = inhibition, actives largely listed as inhibitors; recombinant Pol eta, fluorescent DNA replication assay; actives 1.2% (n = 390,000); AID 588591; note: % is set by controls: 0 for no effect and ±100 for the full control effect
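Pol eta at 10 nM preincubated with compounds 15 min at room temperature; reaction started with fluorescent substrate (50 nM final) and read kinetically at 0 and 10 min.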
Pol kappa inh = DNA polymerase kappa (human) inhibition. purified Pol kappa, fluorescent DNA synthesis assay, 10 min. Q9UBT6. AID 588579. actives 0.53% (n = 400,000). Potency, µM (titrated, usually from 107 µM), without a hit: at the highest dose activity, negative = inhibition, actives largely listed as inhibitors; note: % is set by controls: 0 for no effect and ±100 for the full control effect
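Kinetic fluorescence readout at 0 and 10 min followed reaction start with substrate at 50 nM final. Beforehand, enzyme (10 nM Pol kappa) stood 15 min with compound at room temperature; buffer-only wells were negative controls.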
L3MBTL1 inh = blocks human L3MBTL1; Q9Y468; AlphaScreen L3MBTL1–H3K9me1 peptide binding; Potency, µM (highest dose often 57.1 µM), without a hit: at the top dose activity, negative = inhibition, actives largely listed as inhibitors; actives 0.66% (n = 230,000); note: % is set by controls: 0 for no effect and ±100 for the full control effect; nearly all actives have a fitted effect of over 60% in size
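AlphaScreen proximity signal between nickel-chelate acceptor and streptavidin donor beads (final 10 ug/mL) reports binding of 50 nM L3MBTL1 to 75 nM biotin-H3 K9me1 peptide; complex incubated with compounds 30 min at room temperature; cefsulodin titration as control.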
Starred values were filed as active, the others as inactive; ? = inconclusive; · = not tested or not shown; ! = not confirmed by another sample; [ ] = another dose, or the depositor's remark. Calls come from the whole dose curve; as a rule, active = well fitted curve in the direction sought with a large enough effect; inconclusive = small, poorly fitted or top-dose-only effect, or another doubt; inactive = no such curve, though single readings can be large; an effect the other way counts as inactive or inconclusive. Potency is the fitted concentration of half-maximal effect.

SMILES | WRN helicase inh | Pol iota inh | POLB inh | POLH inh | Pol kappa inh | L3MBTL1 inh
CC(=O)C1(O)C(C)CC2C3CC=C4CC(O)CCC4(C)C3CCC21C (stereo not given) | 2% | 9% | · | -17% | -12% | ·
COc1ccc(-c2coc3cc(OC(C)=O)c(OC)cc3c2=O)cc1 | -1% | 3% | · | -15% | 15% | -1%
CCN(CC)c1ccc(NC(=O)C2CCN(c3nnc(-n4cccc4)s3)CC2)c(C)c1 | · | ? | 25µM* | 2% | -9% | ·
Cc1cccc(NC2=NCC(=O)N2Cc2cccs2)c1 | 50µM* | 34% | -16% | -1% | -12% | 5%
COc1ccc(CNC(=O)CSc2ccsc2[N+](=O)[O-])cc1 | -11% | ? | -2% | 50µM* | ? | -3%
O=C(O)COc1cccc(/C=C2/SC(=S)N(Cc3ccccc3)C2=O)c1 | ? | ? | ? | 79µM* | -42% | ·
O=C(Nc1nc2c(s1)CCCC2)c1ccc(Br)s1 | -19% | 79µM* | -1% | -9% | -6% | -1%
O=C(OCc1ccccc1)C1=[N+]([O-])OC(C(=O)OCc2ccccc2)C1c1c[nH]c2ccccc12 (stereo not given) | -3% | 5% | -1% | -11% | -13% | ·
Cc1cccc(Cn2c(=O)oc3ccc(C)cc32)c1 | -18% | 122% | ? | -20% | -8% | ·
O=C(Nc1cccc(Cl)c1)c1cc(N=Nc2ccc([N+](=O)[O-])cc2Cl)ccc1O | -35% | -20% | -6% | ? | -4% | ?
Cc1cccc(N2CCN(C(=O)Cn3nc(C)c4sc5ccccc5c4c3=O)CC2C)c1 (stereo not given) | · | -3% | 4% | -11% | 4% | ·
COc1ccc2c(c1)Cc1sc(NC(=O)c3cccc(C)c3)nc1-2 | · | 8.9µM* | 22% | · | -28% | ·
COCCN1C=C2C(=O)C(C)(OC(=O)CCC(=O)OC)C(=O)C(Br)=C2C=C1c1ccc(OC)cc1 (stereo not given) | 2% | ? | · | ? | -20% | ·
COc1ccc(OC)c(C2Nc3c(Cl)ccc(C(=O)O)c3C3C=CCC32)c1 (stereo not given) | ? | 53% | 1% | -8% | -13% | -14%
O=C(O)CC/C(=N/NC(=O)c1cn(-c2ccccc2)nc1-c1ccccc1)C(=O)O | -4%[57.1 µM] | 25µM* | 1% | -10% | -3% | 1%
O=C(N/N=C/c1ccncc1)c1ccc(-n2cccc2)cc1 | 3% | 79µM* | 40µM* | -9% | -2% | -12%
Cc1nn(-c2cccc(C(F)(F)F)c2)c(Cl)c1/C=N/Nc1cccc(C(=O)O)c1 | -6% | 0% | 56µM* | -9% | 1% | -9%
CC(/C=C1\SC(=S)N(NC(=O)c2ccncc2)C1=O)=C\c1ccccc1 | ? | ? | 1% | -6% | -10% | -20%
COc1ccc(C(c2c(C)n(C)n(-c3ccccc3)c2=O)c2c(C)n(C)n(-c3ccccc3)c2=O)cc1OC | 1% | ? | 15% | -4% | -3% | -7%
Cc1ccc(-c2csc(N3N=C(c4ccccc4)/C(=C\c4ccc(N(C)C)cc4)C3=O)n2)cc1 | · | · | 50µM* | · | · | -3%
Cc1cccc(C(=O)Nc2nnc(S(=O)(=O)N3CCC(C)CC3)s2)c1 | -3% | -6% | -6% | 79µM*! | -7% | ·
Cc1ccc(CSCC(=O)N/N=C/c2ccc(OCC(=O)Nc3ccc(C)cc3)cc2)cc1 | ? | ? | 10µM* | ? | -27% | ·
O=c1cc(CSc2nnnn2-c2ccccc2)nc2sccn12 | -15% | ? | -16% | -2% | -23% | -8%
CC(=O)Nc1cc(N=Cc2ccc(O)cc2O)c(Cl)cc1Cl | 4% | ? | 5% | 45µM* | -16% | -1%
CCN(CC(=O)Nc1cccc(OC)c1)C(=O)c1ccncc1 | -5% | 67% | 24% | ? | -17% | ·
SMILES | WRN helicase inh | Pol iota inh | POLB inh | POLH inh | Pol kappa inh | L3MBTL1 inh
CC1(C)C(=O)Nc2ccccc2N1C(=O)COC(=O)COc1cccc(C(F)(F)F)c1 | -14% | 2% | · | -10% | -19% | 3%
COc1cc2nc(Nc3cccc(F)c3)nc(N)c2cc1OC | -19% | -13% | ? | ? | -35% | ·
COc1ccccc1C(=O)COC(=O)c1cccs1 | -11% | 69% | · | -24% | -16% | 0%
Cc1ccc(S(=O)(=O)N2CCOCC2)cc1C(=O)OC(C)C(=O)c1ccccc1 (stereo not given) | -8% | 43% | · | -9% | -8% | -5%
CC(=O)NC(=S)Nc1ccc(N2CCOCC2)c(S(=O)(=O)Nc2cc(Cl)ccc2Cl)c1 | -2% | 23% | 2% | -16% | -4% | -15%
CC(=O)[C@@]1(O)[C@H](C)CC2C3CC=C4CC(OP(=O)(O)O)CC[C@]4(C)C3CC[C@@]21C (stereo not given in full) | 5% | -4% | 50µM* | -21% | -2% | ·
COc1ccc(Nc2nc(N3CCCC3)c3ccccc3n2)cc1 | ? | ? | 35µM* | -29% | -5% | ·
Cc1ccc2oc3c(c(=O)c2c1)C(c1ccccc1F)N(CCCN1CCOCC1)C3=O (stereo not given) | · | -25% | 10% | -23% | -9% | ·
COc1ccc(C2=CC3=C(Br)C(=O)C(C)(OC(=O)c4ccco4)C(=O)C3=CO2)cc1 (stereo not given) | 45µM* | 18µM* | 20µM* | ? | 79µM* | ·
C=CCn1c(SCC(=O)NCC2CCCO2)nc2scc(-c3ccco3)c2c1=O (stereo not given) | -1%[11.6 µM] | ? | 7.1µM* | -9% | -33% | ?
CC(C)Oc1ccc2c(c1)OC(c1ccccc1)(C(F)(F)F)NC2=O (stereo not given) | -1% | 106% | 1% | -26% | -7% | 3%
Cc1ccc(OCC(=O)O/N=C(\N)c2ccncc2)cc1C | -4% | 60% | -9% | -17% | -16% | ·
NCCCCCCCCCCNS(=O)(=O)c1cccc2c(Cl)cccc12 | · | ? | · | · | -8% | ·
CC(C)C(=O)NC(c1cccs1)c1cc([N+](=O)[O-])c2cccnc2c1O (stereo not given) | -14% | 33% | -1% | ? | -9% | 10µM*
CC(OC(=O)c1ccc(-n2cnnn2)cc1)C(=O)Nc1ccc(F)c(F)c1F (stereo not given) | -18% | 40µM* | · | 56µM* | ? | -3%
COc1ccc(Br)c(/C=N/NC(=O)COc2ccc(-c3ccccc3)cc2)c1 | -17% | ? | 2% | -6% | -2% | ·
Nc1cccc2[nH]c(C(F)(F)F)nc12 | -97% | 40µM* | ? | 79µM* | ? | ?
COc1ccc2nc3cccc(OC)c3nc2c1 | 0%[11.6 µM] | 49% | 40µM* | ? | -14% | ·
COCCn1nnnc1C(c1cc2cc(OC)c(OC)cc2[nH]c1=O)N1CCN(c2ccc(O)cc2)CC1 (stereo not given) | ? | 45µM* | -3% | -9% | -27% | 32%
CCc1nc2ccc(C(=O)Nc3ccc(NC(C)=O)cc3)cc2nc1CC | -2% | 13% | 25% | 1% | 0% | -1%
CN(CC(=O)Nc1ccc(F)cc1)C(=O)CCc1nc2sc3c(c2c(=O)[nH]1)CCCC3 | -4%[11.6 µM] | 35µM* | · | 16µM* | -36% | ?
